# Shown are actives, neighbours in structure and some others; about 3.8% of the full set was active somewhere.
# Shn3 3UTR inh: reduction of Shn3 3'UTR firefly luciferase signal, primary screen, Schnurri-3 inhibitor project, cell-based, Clone20 osteoblasts, set 2. Clone20 osteoblast Shn3 3'UTR firefly luciferase, 24 h. inhibition, % at 12.5 µM. 360,000 compounds, 0.52% hits;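 active = mean inhibition of at least 75% with every replicate also reaching 75%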;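 also: 0% = median of neutral control wells and 100% = pilot-screen positive control compound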
# Jurkat NFkB inh: inhibitors of induced NF-kB luciferase reporter, primary screen, TCR NF-kB activation inhibitor project, cell-based, luminescence, uHTS; Jurkat, PMA/ionomycin-induced NF-kB luciferase reporter; inhibition, % at 4 µM; 330,000 compounds, 0.53% hits; AID 435003, 2010; in the data active = inhibition above about 50%
# Mdm2 MdmX PPI: inhibitors of human Mdm2-MdmX association, primary screen, cell-based, luminescence, split luciferase, SaOS-2, uHTS. AID 485346, 2010. inhibition, % at 8 µM. Protein Mdm4 (Homo sapiens) + E3 ubiquitin-protein ligase Mdm2 (Homo sapiens), …. 330,000 compounds, 3% hits. SaOS-2 split-luciferase Mdm2/MdmX complementation;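 active = inhibition of at least 50% at 8 µM in the primary screen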
# Target sequence (O15151 whole entry, looked up): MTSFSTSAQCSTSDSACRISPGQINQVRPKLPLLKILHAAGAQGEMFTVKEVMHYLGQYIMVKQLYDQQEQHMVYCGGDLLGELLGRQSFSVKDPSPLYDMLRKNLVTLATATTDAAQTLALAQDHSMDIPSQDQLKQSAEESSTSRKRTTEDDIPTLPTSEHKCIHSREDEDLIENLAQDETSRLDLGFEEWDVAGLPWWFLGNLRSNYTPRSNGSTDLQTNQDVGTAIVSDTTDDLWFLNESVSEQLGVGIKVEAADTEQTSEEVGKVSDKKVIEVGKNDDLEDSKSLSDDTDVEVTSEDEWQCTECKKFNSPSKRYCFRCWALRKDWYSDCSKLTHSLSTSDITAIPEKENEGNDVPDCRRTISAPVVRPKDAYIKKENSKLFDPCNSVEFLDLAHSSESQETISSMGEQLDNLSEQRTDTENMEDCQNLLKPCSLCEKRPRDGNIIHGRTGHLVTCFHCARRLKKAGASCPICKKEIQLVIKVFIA
# Target sequence (Q00987 whole entry, looked up): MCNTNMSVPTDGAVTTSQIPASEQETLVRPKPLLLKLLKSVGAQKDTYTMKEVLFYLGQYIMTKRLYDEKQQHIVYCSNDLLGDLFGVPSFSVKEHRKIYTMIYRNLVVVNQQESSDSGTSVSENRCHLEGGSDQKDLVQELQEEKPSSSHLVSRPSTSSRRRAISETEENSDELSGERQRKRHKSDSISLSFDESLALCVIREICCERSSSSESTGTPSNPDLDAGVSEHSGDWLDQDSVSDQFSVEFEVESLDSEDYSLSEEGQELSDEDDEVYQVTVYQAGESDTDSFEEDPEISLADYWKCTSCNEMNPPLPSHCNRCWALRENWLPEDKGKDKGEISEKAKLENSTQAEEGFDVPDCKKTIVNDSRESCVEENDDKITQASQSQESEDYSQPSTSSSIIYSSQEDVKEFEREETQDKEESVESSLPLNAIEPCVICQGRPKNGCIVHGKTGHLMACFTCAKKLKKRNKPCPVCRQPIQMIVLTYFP
# Gli-Sufu antag: Gli-Sufu pathway antagonists, primary screen, luciferase luminescence, Sufu-KO-LIGHT cells, uHTS. Sufu-KO-LIGHT fibroblasts, Gli luciferase reporter luminescence. inhibition, % at 5 µM. 340,000 compounds, 0.74% hits;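 active = inhibition above about 55%, limit read from the data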;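 also: 0% = DMSO-treated cells and 100% = wells with medium but no cells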
# 697 NFkB inh: inhibitors of PMA/ionomycin-induced NF-kB reporter, 697 cells, primary screen, B-cell NF-kB inhibitor project, cell-based, luminescence, uHTS. 697 B-cell NF-kB luciferase reporter, 16 h. inhibition, % at 4 µM. 330,000 compounds, 0.33% hits. AID 435022, 2010; in the data active = inhibition above about 35%
# Mdm2-MdmX conf: Mdm2-MdmX complex disruptors, retested hits, confirmation, luminescence, single concentration; shares compounds with Mdm2 MdmX PPI; Mdm2-MdmX binding, luminescent assay; inhibition, % at 8 µM; 10,000 compounds, 55% hits; AID 489028, 2010; in the data active = inhibition above about 40%
# FLuc counter: full-length luciferase signal inhibition, confirmation, counter-screen for Mdm2/MdmX interaction inhibitor project, cell-based, single concentration, SaOS-2 | shares compounds with Mdm2 MdmX PPI | SaOS-2 full-length luciferase counterscreen, luminescence | inhibition, % at 8 µM | 6,200 compounds, 77% hits | AID 504607, 2011;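 active = mean inhibition at 8 µM reaching about 37%, which flags the compound as non-specific, limit read from the data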;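 also: p53-null SaOS-2 cells with luciferase driven by a doxycycline-inducible promoter; compound on cells about two nights before reading with doxycycline added after day one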
# Numbers without * were called inactive; . = no result given.
SMILES,Shn3 3UTR inh,Jurkat NFkB inh,Mdm2 MdmX PPI,Gli-Sufu antag,697 NFkB inh,Mdm2-MdmX conf,FLuc counter
Cc1cc(C(=O)c2ccc(Cl)cc2)c(NC(=O)CCl)s1,19.2,4.7,66.8*,-3.8,28.5,5.5,.
COc1ccc(C2=NN(C(=O)/C=C/c3ccccc3)C(c3ccccc3)C2)c(OC(C)=O)c1 (centres undefined),1.4,16.2,58.2*,2.4,13.9,14.9,.
O=C1Nc2ccccc2O/C1=C\c1c(F)cccc1Cl,-4.1,12.9,60.0*,13.2,9.4,42.0*,60.2*
COc1cc(-c2nc3cnccn3c2Nc2ccc(C(C)C)cc2)ccc1O,-2.7,-11.3,33.7,10.0,-51.9,.,.
CC(C)NC(=O)c1ccccc1NC(=O)/C=C/c1cccc([N+](=O)[O-])c1,-0.9,12.9,75.3*,-0.5,2.7,11.2,.
O=C(C#Cc1ccccc1)c1cccc([N+](=O)[O-])c1,93.0*,8.0,88.1*,12.9,-20.9,15.7,.
Nc1nc(N)c2cc([N+](=O)[O-])ccc2n1,-5.9,.,.,1.1,.,.,.
CCC(Sc1nc(-c2ccccc2)c(C#N)c(=O)[nH]1)C(=O)Nc1nnc(C)s1 (centres undefined),16.5,-16.6,-5.4,-6.3,-13.0,.,.
CCOC(=O)C1Nc2ccc(C(F)(F)F)cc2C2c3ccccc3CC12 (centres undefined),-3.8,5.5,97.0*,-9.7,26.3,70.2*,43.2*
CN(C)C(CNc1ccc(C(F)(F)F)cc1[N+](=O)[O-])c1ccccc1 (centres undefined),-2.6,-13.2,15.0,-8.9,-2.9,.,.
CCN(CC)C(=O)c1sc(NC(=O)C(Sc2ccccc2)c2ccccc2)c(C(=O)OC(C)C)c1C (centres undefined),67.7,-2.1,57.5*,17.0,1.0,0.8,.
COc1cc(OC)cc(-c2sc3ccc(OC)cc3c2C#CC2(N)CCCCC2)c1,-4.5,6.2,95.7*,2.3,11.0,24.6,.
O=C(Nc1nncs1)c1cc(S(=O)(=O)N2CCCCC2)ccc1Cl,-13.7,18.1,12.8,-14.7,15.0,.,.
COc1ccc(NC2=C(C)C(=O)CC2)cc1,-19.2,-11.1,59.5*,29.2,25.3,39.4,90.4*
O=C(Nc1ccc2c(c1)C(=O)N(c1ccccc1)C2=O)c1cccs1,1.1,-4.5,50.3*,-20.3,-5.8,10.8,.
CCc1nnc(NC(=O)CCC(=O)N2CCN(S(=O)(=O)c3cc(Cl)ccc3OC)CC2)s1,-10.4,4.2,11.2,47.9,10.6,.,.
COc1ccc(NC(=O)C2CC(=O)N/C(=N/N=C/c3ccccc3)S2)cc1 (centres undefined),-5.8,8.8,79.2*,-6.5,-5.5,59.2*,90.7*
CC(C)(C)n1nc(Cc2cccc3ccccc23)c2c(N)ncnc21,21.3,3.5,54.2*,9.6,-75.5,23.4,.
CC[C@@]12C(=O)N(c3ccc(C)cc3)C(=O)N1[C@H](c1cccc(C)c1)[C@@H]1C(=O)N(Cc3ccccc3)C(=O)[C@@H]12,-13.0,9.8,-10.5,-7.8,-28.3,.,.
O=C(Nc1ccc2c(c1)OCO2)C(=O)c1c[nH]c2ccccc12,-64.7,-118.6,-115.0,-177.0,-173.7,.,.
C/C(CC(=O)Nc1ccccc1C(F)(F)F)=N\NC(=O)c1cnccn1,-9.0,-2.4,27.8,-26.0,-2.6,.,.
CCCN1CCC(=O)NC1=S,14.3,.,.,-2.8,.,.,.
C=CCn1c(O)c(C2=c3ccccc3=NC2=O)sc1=Nc1ccc(O)cc1,-36.3,8.5,78.2*,2.1,-11.1,0.8,.
Cc1ccccc1-c1cnc2c(c1)C(=O)N([C@H](C)CO)C[C@@H](C)[C@H](CN(C)C(=O)c1ccncc1)O2,10.0,.,.,.,.,.,.
CCOc1cc(CNC2CCCC2)cc(Cl)c1OCc1ccccc1,8.7,-4.8,51.9*,3.3,-6.4,26.1,.
SMILES,Shn3 3UTR inh,Jurkat NFkB inh,Mdm2 MdmX PPI,Gli-Sufu antag,697 NFkB inh,Mdm2-MdmX conf,FLuc counter
CCc1noc(C)c1C(=O)Nc1cccc2ncccc12,-10.0,-31.0,-3.6,0.3,-14.4,.,.
COc1cccc(NC(=O)C2CCN(c3cnccn3)CC2)c1,-9.3,15.9,11.4,13.5,-10.6,.,.
Cn1ncc(Br)c1NC(=O)c1cc(Cl)cc(Cl)c1,-37.3,5.5,5.9,8.9,8.0,.,.
N#Cc1c(SCC(=O)Nc2nccs2)nc2c(c1-c1ccco1)CCCC2,-8.1,-14.3,51.5*,5.1,-19.8,10.9,.
CCOC(=O)c1c(CSC(=N)N)n(-c2ccc(C)cc2)c2cc(Br)c(OC(C)=O)cc12,-20.2,-5.6,91.7*,24.1,-31.6,8.8,.
O=C(Nc1nnc(C2CC2)o1)c1ccc(S(=O)(=O)N2CCCc3ccccc32)cc1,77.7,-0.5,50.2*,-2.3,-31.7,43.8*,70.7*
CC1CCN(CCc2nc3cc(NC(=O)COc4ccc(Cl)cc4)ccc3n2C)CC1,11.3,5.3,57.3*,36.5,0.1,35.1,.
CCC1=C(OC(=O)N(CC)CC)N2C(=O)OC(=NCC(=O)OC)[C@]2(Cc2ccccc2)[C@H]2C1=CC[C@H]1C(=O)N(c3ccccc3)C(=O)[C@H]12,0.3,-26.9,-8.8,-12.1,-29.7,.,.
Cc1ccc(C)c(NC(=S)Nc2ccc(S(=O)(=O)Nc3ncccn3)cc2)c1,4.6,6.9,-12.1,8.4,18.5,.,.
COc1cc(CNCCc2ccccc2)cc(Br)c1OCC(=O)Nc1ccccc1C,29.8,1.7,74.1*,26.7,8.0,37.7,72.2*
COc1ccc(C(=O)Nc2ccc(NC(=O)c3cccs3)cc2)cc1Cl,-1.9,-8.1,19.7,6.0,-1.2,.,.
O=C(CCN1C(=O)/C(=C/c2ccc(Cl)cc2)SC1=S)NC1C=CS(=O)(=O)C1 (centres undefined),-9.7,0.5,58.7*,-21.6,-76.7,35.7,.
COc1ccc(-n2nnnc2SCC(=O)Nc2ccccc2F)cc1,-2.6,-2.8,5.3,-0.7,9.0,.,.
O=C(Nc1c2c(nn1-c1ccccc1)CS(=O)(=O)C2)C1CC1,3.5,.,.,.,.,.,.
COC(=O)Cn1c(=NC(=O)c2sc3ccccc3c2Cl)sc2cc(S(N)(=O)=O)ccc21,7.4,-11.6,63.6*,16.9,-8.4,38.2,51.5*
CC(C)CC(=O)NC(c1cccs1)c1ccc2cccnc2c1O (centres undefined),89.4*,28.9,71.5*,72.4*,-22.3,84.7*,25.3
S=C1N(c2ccccc2)CN(CCN2CCOCC2)CN1c1ccccc1,2.4,4.9,-11.7,6.9,4.4,.,.
